Reference: PubChem BioAssay (Tox21)
Inconclusive results are not listed. A call without a number means that no potency is given here. Values without a mark were called inactive. Activity calls are given as the source filed them. Unless noted, calls follow the shape of the full dose curve.

Test system: not listed separately
Assay: cAMP Responsive Elements (CRE) small molecule agonists, cell-based qHTS assay (AID 1963590)
Conditions: CRE-bla HEK293T, beta-lactamase FRET ratio, 3 h; series mostly up to 92.4 µM; activation: at the top concentration
Outline: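 CRE-bla HEK 293T cells in DMEM with 10% dialyzed FBS, NEAA, pyruvate and 25 mM HEPES were plated 18 h at 37 C/5% CO2, then exposed to compounds in DMSO for 3 h before LiveBLAzer B/G FRET substrate addition.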
In the case of Clc1ccc(Cl)cc1, the Potency is reported as “inactive”. For FC(F)(F)c1ccc(Cl)cc1, the Potency was “inactive”. For CCCCCCCCCBr, the “activation” value was 0.08%. For COC(=O)NS(=O)(=O)c1ccc(N)cc1, the Potency was “inactive”. For CC(O)CN1CCN(CC(=O)[O-])CCN(CC(=O)[O-])CCN(CC(=O)[O-])CC1.[Gd+3] (stereo not drawn), the “activation” value was -1.95% [at 42.5 µM]. With Nc1cnn(-c2ccccc2)c(=O)c1Cl the “activation” value was -0.131%. In the case of Cl[C@H]1OCCO[C@@H]1Cl, the Potency is reported as “inactive”. With O=[N+]([O-])c1cc(Cl)ccc1Cl the “activation” value was -0.464%. In the case of c1nc[nH]n1, the Potency is reported as “inactive”. With COC[C@H](C)N(C(=O)CCl)c1c(C)csc1C the “activation” value was -0.845%. In the case of CCC(=O)Nc1ccc(Cl)c(Cl)c1, the Potency is reported as “inactive”. For C=C(C)C(=O)OCC1CO1 (stereo not drawn), the Potency was “inactive”. In the case of O=C(NC(=O)c1c(F)cccc1F)Nc1cc(Cl)c(OC(F)(F)C(F)C(F)(F)F)cc1Cl (stereo not drawn), the Potency is reported as “inactive”.

Test system: not listed separately
Assay: cAMP Responsive Elements (CRE) small molecule antagonists, cell-based qHTS assay (AID 1963591; active = well fitted inhibition curve with a large enough effect in the signal ratio in the repeat runs, not every such curve was filed as active; the % refers to the signal ratio)
Conditions: CRE-bla HEK293T, beta-lactamase FRET ratio; series mostly up to 92.4 µM; activity change, negative = inhibition: at the top concentration
Outline: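 CRE-bla HEK293T cells were plated 18 h at 37 °C/5% CO2, pinned with compound in DMSO, then stimulated with NKH477 at 0.25 uM final for 3 h. LiveBLAzer B/G FRET substrate was added and plates incubated 2 h at room temperature.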
With CC(C)[N+](C)(CCC(C(N)=O)(c1ccccc1)c1ccccc1)C(C)C the “activity change, negative = inhibition” value was 1.47% [at 42.4 µM]. With O=C(Cl)CCl the “activity change, negative = inhibition” value was -0.343%. For COC(=O)c1ccccc1N, the Potency was “inactive”. For CN(C)NC(=O)CCC(=O)O, the Potency was “inactive”. For CN(C)C(=O)C(c1ccccc1)c1ccccc1, the Potency was “inactive”. In the case of ClCc1ccccn1, the Potency is reported as “inactive”. With CCCOC(=O)c1ccccc1C(=O)OCCC the “activity change, negative = inhibition” value was -25%. With Cc1ccc(N)c(N)c1 the Potency was “inactive”. With N#CC1(N=NC2(C#N)CCCCC2)CCCCC1 the “activity change, negative = inhibition” value was 3.34%. For C=C(C)C(=O)OCC(CC)CCCC (stereo not drawn), the “activity change, negative = inhibition” value was -5.4%. In the case of O=C(CCN1CC1)OCC(CO)(COC(=O)CCN1CC1)COC(=O)CCN1CC1, the “activity change, negative = inhibition” value is reported as -12.8%. With CCCCOC(=O)c1ccccc1C(=O)OCCCC the Potency was “inactive”. With CC(O)CN(CC(C)O)CC(C)O (stereo not drawn) the Potency was “inactive”. With CN(N=O)C(N)=O the “activity change, negative = inhibition” value was 5.51%. With CCOC(=O)c1cncn1C(C)c1ccccc1 (stereo not drawn) the “activity change, negative = inhibition” value was -1.97% [at 42.4 µM]. For CCN(CC)c1ccccc1, the Potency was “inactive”. With CCOc1nc(F)cc2nc(S(=O)(=O)Nc3c(Cl)cccc3Cl)nn12 the “activity change, negative = inhibition” value was 13.5%. With O=[N+]([O-])c1ccccc1O the Potency was “inactive”. For Nc1ccc(N=Nc2ccc(-c3ccc(N=Nc4c(S(=O)(=O)O)cc5cc(S(=O)(=O)O)c(N=Nc6ccccc6)c(O)c5c4N)cc3)cc2)c(N)c1, the “activity change, negative = inhibition” value was -9.35% [at 42.4 µM]. With c1ccc(P(c2ccccc2)c2ccccc2)cc1 the Potency was “inactive”. In the case of CCCCCBr, the “activity change, negative = inhibition” value is reported as 8.24%. For c1ccc2c(c1)sc1ccccc12, the “activity change, negative = inhibition” value was 12% [at 42.4 µM]. In the case of COc1ccc2c3c1O[C@H]1[C@H](O)CC[C@H]4[C@@H](C2)N(C)CC[C@@]341, the “activity change, negative = inhibition” value is reported as 0.28%. In the case of CN(C)CCc1c[nH]c2cccc(OP(=O)(O)O)c12, the “activity change, negative = inhibition” value is reported as -1.1%. In the case of CC(Cl)C(=O)O (stereo not drawn), the “activity change, negative = inhibition” value is reported as 2.68%. For Clc1ccc(Cl)cc1, the Potency was “inactive”. With FC(F)(F)c1ccc(Cl)cc1 the Potency was “inactive”. With CCCCCCCCCBr the “activity change, negative = inhibition” value was -9.05%. With COC(=O)NS(=O)(=O)c1ccc(N)cc1 the Potency was “inactive”. With CC(O)CN1CCN(CC(=O)[O-])CCN(CC(=O)[O-])CCN(CC(=O)[O-])CC1.[Gd+3] (stereo not drawn) the “activity change, negative = inhibition” value was 0.604% [at 42.4 µM]. In the case of Nc1cnn(-c2ccccc2)c(=O)c1Cl, the “activity change, negative = inhibition” value is reported as 4.76%. With Cl[C@H]1OCCO[C@@H]1Cl the “activity change, negative = inhibition” value was -5.8%. In the case of O=[N+]([O-])c1cc(Cl)ccc1Cl, the “activity change, negative = inhibition” value is reported as -9.1%. With c1nc[nH]n1 the Potency was “inactive”. For COC[C@H](C)N(C(=O)CCl)c1c(C)csc1C, the “activity change, negative = inhibition” value was 0.821%. With CCC(=O)Nc1ccc(Cl)c(Cl)c1 the Potency was “inactive”. In the case of C=C(C)C(=O)OCC1CO1 (stereo not drawn), the Potency is reported as “inactive”. In the case of O=C(NC(=O)c1c(F)cccc1F)Nc1cc(Cl)c(OC(F)(F)C(F)C(F)(F)F)cc1Cl (stereo not drawn), the “activity change, negative = inhibition” value is reported as -15.2% [at 42.4 µM].

Molecular target: Beta-2 adrenergic receptor (Homo sapiens) (UniProt P07550)
Sequence (P07550 whole entry, looked up): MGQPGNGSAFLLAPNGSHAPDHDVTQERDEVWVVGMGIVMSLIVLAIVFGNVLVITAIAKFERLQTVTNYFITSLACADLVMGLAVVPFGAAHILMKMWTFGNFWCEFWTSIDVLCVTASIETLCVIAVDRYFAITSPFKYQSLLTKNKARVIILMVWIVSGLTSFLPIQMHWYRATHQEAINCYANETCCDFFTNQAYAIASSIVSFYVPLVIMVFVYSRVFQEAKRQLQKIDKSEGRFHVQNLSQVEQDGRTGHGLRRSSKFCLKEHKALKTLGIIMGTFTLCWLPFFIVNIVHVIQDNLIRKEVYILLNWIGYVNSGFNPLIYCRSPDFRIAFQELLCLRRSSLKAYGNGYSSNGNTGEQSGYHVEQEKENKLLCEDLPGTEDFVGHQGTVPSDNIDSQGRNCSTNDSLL
Assay: Adrenergic beta2 receptor (ADRB2) small molecule antagonists, cell-based qHTS assay (AID 1963592); also: nearly all actives have a fitted effect of over 50% in size
Conditions: CHO-ADRB2 cells, isoproterenol-stimulated cAMP HTRF ratio, 0.5 h; series mostly up to 92.4 µM; activity change, negative = inhibition: at the top concentration
Outline: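 Cells (CHO, stable ADRB2 overexpression) incubated 18-20hr at 37C; compounds added from DMSO; agonist mix (1nM isoproterenol, 100uM IBMX, 25uM Ro-20-1724) added; 0.5hr RT; d2-cAMP and anti-cAMP-cryptate added; 1hr RT; 665/615 nm read.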
For CC(C)[N+](C)(CCC(C(N)=O)(c1ccccc1)c1ccccc1)C(C)C, the “activity change, negative = inhibition” value was -4.93% [at 42.5 µM]. For O=C(Cl)CCl, the “activity change, negative = inhibition” value was -20.1%. In the case of COC(=O)c1ccccc1N, the Potency is reported as “inactive”. For CN(C)NC(=O)CCC(=O)O, the Potency was “inactive”. In the case of CN(C)C(=O)C(c1ccccc1)c1ccccc1, the Potency is reported as “inactive”. For ClCc1ccccn1, the Potency was “inactive”. In the case of CCCOC(=O)c1ccccc1C(=O)OCCC, the Potency is reported as “inactive”. With Cc1ccc(N)c(N)c1 the Potency was “inactive”. In the case of N#CC1(N=NC2(C#N)CCCCC2)CCCCC1, the “activity change, negative = inhibition” value is reported as -6.95%. For C=C(C)C(=O)OCC(CC)CCCC (stereo not drawn), the Potency was “inactive”. With O=C(CCN1CC1)OCC(CO)(COC(=O)CCN1CC1)COC(=O)CCN1CC1 the “activity change, negative = inhibition” value was 2.6%. For CCCCOC(=O)c1ccccc1C(=O)OCCCC, the Potency was “inactive”. In the case of CC(O)CN(CC(C)O)CC(C)O (stereo not drawn), the Potency is reported as “inactive”. For CN(N=O)C(N)=O, the “activity change, negative = inhibition” value was 0.186%. For CCOC(=O)c1cncn1C(C)c1ccccc1 (stereo not drawn), the “activity change, negative = inhibition” value was 0.314% [at 42.5 µM]. For CCN(CC)c1ccccc1, the Potency was “inactive”. With CCOc1nc(F)cc2nc(S(=O)(=O)Nc3c(Cl)cccc3Cl)nn12 the “activity change, negative = inhibition” value was -4.32%. In the case of O=[N+]([O-])c1ccccc1O, the Potency is reported as “inactive”. With c1ccc(P(c2ccccc2)c2ccccc2)cc1 the “activity change, negative = inhibition” value was -11%. In the case of CCCCCBr, the “activity change, negative = inhibition” value is reported as 1.11%. For c1ccc2c(c1)sc1ccccc12, the Potency was “inactive”. With COc1ccc2c3c1O[C@H]1[C@H](O)CC[C@H]4[C@@H](C2)N(C)CC[C@@]341 the “activity change, negative = inhibition” value was -0.804%. For CN(C)CCc1c[nH]c2cccc(OP(=O)(O)O)c12, the “activity change, negative = inhibition” value was 1.9%. For CC(Cl)C(=O)O (stereo not drawn), the “activity change, negative = inhibition” value was 5.41%. In the case of Clc1ccc(Cl)cc1, the Potency is reported as “inactive”. For FC(F)(F)c1ccc(Cl)cc1, the Potency was “inactive”. In the case of CCCCCCCCCBr, the “activity change, negative = inhibition” value is reported as -2.37%. With COC(=O)NS(=O)(=O)c1ccc(N)cc1 the Potency was “inactive”. For CC(O)CN1CCN(CC(=O)[O-])CCN(CC(=O)[O-])CCN(CC(=O)[O-])CC1.[Gd+3] (stereo not drawn), the “activity change, negative = inhibition” value was 1% [at 42.5 µM]. With Nc1cnn(-c2ccccc2)c(=O)c1Cl the “activity change, negative = inhibition” value was -0.329%. For Cl[C@H]1OCCO[C@@H]1Cl, the Potency was “inactive”. In the case of O=[N+]([O-])c1cc(Cl)ccc1Cl, the “activity change, negative = inhibition” value is reported as 3.48%. In the case of c1nc[nH]n1, the Potency is reported as “inactive”. In the case of COC[C@H](C)N(C(=O)CCl)c1c(C)csc1C, the “activity change, negative = inhibition” value is reported as -5.22%. With CCC(=O)Nc1ccc(Cl)c(Cl)c1 the Potency was “inactive”. For C=C(C)C(=O)OCC1CO1 (stereo not drawn), the Potency was “inactive”. For O=C(NC(=O)c1c(F)cccc1F)Nc1cc(Cl)c(OC(F)(F)C(F)C(F)(F)F)cc1Cl (stereo not drawn), the Potency was “inactive”.
